Potency data for 27 molecules are collected here from PubChem BioAssay (Tox21).

SMILES strings stand for the structures. Inconclusive results are not listed. Active and inactive are the calls of the source. The call rests on the fitted dose curve.

For assay [1], the target named is Acetylcholinesterase (Homo sapiens) (UniProt P22303). Put plainly: Acetylcholinesterase (AChE) small molecule antagonists: enzyme-based qHTS assay (AID 1347397). Further: nearly all actives have a fitted effect of over 55% in size. Further: potency means the concentration at half of the fitted maximal effect. To be noted: Potency: AChE enzyme activity inhibition; outcome: AChE enzyme activity inhibition. An outline of the steps: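 Enzyme inhibition was scored from DTNB-detected thiocholine formed by recombinant human AChE acting on acetylthiocholine. The 30 min compound preincubation and 10 min substrate reaction were both run at room temperature, with DMSO as vehicle control.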
A general note: Quantitative high-throughput screening tests each substance at several concentrations.

The target is the same in assay [2]. Put plainly: Acetylcholinesterase (AChE) small molecule antagonists: fluorescence cell-based qHTS assay (AID 1347398). Further: nearly all actives have a fitted effect of over 50% in size. Further: potency means the concentration at half of the fitted maximal effect. To be noted: Potency: AChE activity; outcome: AChE activity. An outline of the steps:
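Endogenous acetylcholinesterase of SH-SY5Y neuroblastoma cells is measured in situ. After overnight attachment and 30 min compound exposure, cells receive acetylthiocholine and Thiolite Green; fluorescence is read after 40 min at room temperature.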

Assay [3] has the same target. As to the kind of experiment: Acetylcholinesterase (AChE) small molecule antagonists: enzyme-based qHTS assay with human liver microsomes (AID 1347399). Further: nearly all actives have a fitted effect of over 60% in size. To be noted: Potency: qHTS inhibition; outcome: qHTS inhibition. An outline of the steps:
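Recombinant human AChE (50 mU/mL in the enzyme mix) and human liver microsomes (0.25 mg/mL final) were preincubated with compound and NADPH (0.25 mg/mL final) for 30 min at 37 C. Acetylthiocholine/DTNB was then added; thiocholine was read colorimetrically after 10 min at room temperature.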

Acetylcholinesterase (Homo sapiens), sequence (P22303 whole entry, looked up): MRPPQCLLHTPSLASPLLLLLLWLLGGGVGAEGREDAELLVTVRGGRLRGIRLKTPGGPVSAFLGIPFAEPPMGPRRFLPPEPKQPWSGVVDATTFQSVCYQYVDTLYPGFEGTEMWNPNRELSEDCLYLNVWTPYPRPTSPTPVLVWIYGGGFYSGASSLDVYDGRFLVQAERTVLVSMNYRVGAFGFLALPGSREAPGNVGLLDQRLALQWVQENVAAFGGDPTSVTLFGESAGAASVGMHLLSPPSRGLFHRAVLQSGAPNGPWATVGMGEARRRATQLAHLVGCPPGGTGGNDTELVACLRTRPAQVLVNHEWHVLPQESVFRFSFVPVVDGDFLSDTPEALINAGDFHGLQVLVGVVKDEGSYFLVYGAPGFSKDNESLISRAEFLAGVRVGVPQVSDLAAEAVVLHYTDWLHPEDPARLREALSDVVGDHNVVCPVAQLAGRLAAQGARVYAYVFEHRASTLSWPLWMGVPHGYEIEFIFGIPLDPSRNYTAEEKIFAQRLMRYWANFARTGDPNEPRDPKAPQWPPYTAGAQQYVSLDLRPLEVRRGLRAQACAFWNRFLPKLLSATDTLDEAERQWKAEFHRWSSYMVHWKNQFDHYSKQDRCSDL

Regarding `CN[C@H]1CC[C@@H](c2ccc(Cl)c(Cl)c2)c2ccc(S(N)(=O)=O)cc21`, the Potency entry in assay [1] and in assay [3] was “inactive” in each case. Moreover, the Potency in assay [2] was 35.6 µM (active).
As to `CCCCCCCC[P+](CCCCCCCC)(CCCCCCCC)CCCCCCCC`, in assay [1], the Potency was 22.3 µM (active). In addition, the Potency entry in assay [3] is “inactive”.
Take `CCC(C)C(=O)OC` (centres undefined): the Potency entry in assay [1], in assay [2] and in assay [3] was “inactive” in each case.
As to `NS(=O)(=O)c1cc2c(cc1C(F)(F)F)NCNS2(=O)=O`, the Potency result in assay [1] and in assay [3] was “inactive” in each case.
For `CCN(CC)c1ccc2c(c1)Oc1cc(N(CC)CC)ccc1C21OC(=O)c2ccccc21`, the Potency result in assay [1] and in assay [3] was “inactive” each time.
On to `Cc1cc2c(cc1C(F)(F)F)N(C(=O)Nc1ccc(Oc3cccnc3C)nc1)CC2`, for which the Potency entry in assay [1], in assay [2] and in assay [3] was “inactive” in each case.
For `CCCOC(=O)c1ccc(O)cc1`, the Potency entry in assay [1], in assay [2] and in assay [3] was “inactive” throughout.
In the case of `CCOC(=O)C1CC(=O)C(=C(O)C2CC2)C(=O)C1` (centres undefined), the Potency entry in assay [1], in assay [2] and in assay [3] was “inactive” each time.
Take `NC1(c2ccc(-c3nc4ccn5c(=O)[nH]nc5c4cc3-c3ccccc3)cc2)CCC1`: the Potency result in assay [1] and in assay [3] was “inactive” each time.
In the case of `C[n+]1ccn(Cc2ccccc2)c1`, the Potency result in assay [1] and in assay [3] was “inactive” in each case.
Consider `N#C/C(=C1\SCC(c2ccccc2Cl)S1)n1ccnc1` (centres undefined), for which the Potency entry in assay [1] and in assay [3] was “inactive” in each case.
Regarding `O=C(CCCl)NCCc1ccccc1`, the Potency result in assay [1], in assay [2] and in assay [3] was “inactive” in each case.
For `CC1(C)CCC(C)(C)c2cc(NC(=O)c3ccc(C(=O)O)cc3)ccc21`, the Potency entry in assay [1] and in assay [3] was “inactive” in each case.
Turning to `O=[N+]([O-])c1cc(Cl)c(Cl)c(Cl)c1Cl`, the Potency entry in assay [1], in assay [2] and in assay [3] was “inactive” in each case.
In the case of `Cc1cc(-c2ccc(N=Nc3cc(S(=O)(=O)O)c4ccccc4c3N)c(C)c2)ccc1N=Nc1cc(S(=O)(=O)O)c2ccccc2c1N`, the Potency entry in assay [1] and in assay [3] was “inactive” throughout.
For the molecule `CCCCCCCCC(=O)OCC(C)OC(=O)CCCCCCCC` (centres undefined), the Potency result in assay [1], in assay [2] and in assay [3] was “inactive” throughout.
In the case of `Cc1cc(=O)oc2cc(N(C)C)ccc12`, the Potency entry in assay [1] and in assay [3] was “inactive” each time.
With `CN1CCC(=C2c3ccccc3CC(=O)c3sccc32)CC1`, the Potency entry in assay [1], in assay [2] and in assay [3] was “inactive” in each case.
For `C/C=C/C=C/COC(=O)C(C)C`, the Potency result in assay [1], in assay [2] and in assay [3] was “inactive” throughout.
In the case of `CCCCN(CCCC)CCCOC(=O)c1ccc(N)cc1`, the Potency result in assay [1] and in assay [3] was “inactive” each time.
For `Cc1nc(Nc2ncc(C(=O)Nc3c(C)cccc3Cl)s2)cc(N2CCN(CCO)CC2)n1`, the Potency result in assay [1] and in assay [3] was “inactive” in each case.
As to `CN(C)CCC[C@@]1(c2ccc(F)cc2)OCc2cc(C#N)ccc21`, the Potency result in assay [1] and in assay [3] was “inactive” throughout.
With `CN1CCC(=C2c3ccccc3CCc3sccc32)CC1`, the Potency entry in assay [1] and in assay [3] was “inactive” in each case.
As to `COc1ccc(-c2cc(=O)c3c(O)cc(O[C@@H]4O[C@H](CO[C@@H]5O[C@@H](C)[C@H](O)[C@@H](O)[C@H]5O)[C@@H](O)[C@H](O)[C@H]4O)cc3o2)cc1O`, the Potency entry in assay [1], in assay [2] and in assay [3] was “inactive” each time.
In the case of `Clc1ccc2c(c1)CCc1cccnc1C2=C1CCNCC1`, the Potency entry in assay [1] and in assay [3] was “inactive” each time.
For `CN(C(=O)CCCOc1ccc2[nH]c(=O)ccc2c1)C1CCCCC1`, the Potency result in assay [1] and in assay [3] was “inactive” throughout.
Regarding `COc1ccc2cc(S(=O)(=O)N[C@H](CC(=O)N[C@H](Cc3ccc(CN4[C@H](C)CCC[C@@H]4C)cc3)C(=O)N(C)C(C)C)c3ccc4c(c3)OCO4)ccc2c1`, the Potency result in assay [3] is “inactive”.
